The source of these data is PubChem BioAssay (EPA / NIEHS).

What all share (conditions): primary human HUVEC with PBMC; actives raise or lower the signal
Test [1] is described as follows: BSK_LPS_PGE2: BioMAP Diversity Plus: LPS Assay for Prostaglandin E2 (PGE2) Biomarker Activity (AID 2283082).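 As to AC50: secreted prostaglandin E2 measured by ELISA in LPS-stimulated co-culture.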 Summed up:
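ELISA read-out of PGE2 from human umbilical vein endothelial cells co-cultured with peripheral blood mononuclear cells under LPS, 24 h post-dose. Gain or loss of signal scored relative to DMSO baseline.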

Read-out in test [2]: Macrophage colony-stimulating factor (MCSF), CSF1 (gene 1435)
Kind of test: BSK_LPS_MCSF: BioMAP Diversity Plus: LPS Assay for Macrophage colony-stimulating factor (MCSF) Biomarker Activity (AID 2283083). Summed up: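 HUVEC + PBMC co-culture (human primary), 24 h post-dose; M-CSF by ELISA; gain/loss of signal fitted bidirectionally vs DMSO baseline.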

Read-out in test [3]: Tissue Factor, F3 (gene 2152)
Description: BSK_LPS_TissueFactor: BioMAP Diversity Plus: LPS Assay for Tissue Factor Biomarker Activity (AID 2283084). Summed up: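 HUVEC/PBMC co-culture, LPS-activated; CD142 ELISA read 24 h post-dose; bidirectional curve fit vs DMSO negative control.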

Read-out in test [4]: Tumor necrosis factor (Homo sapiens) (UniProt P01375)
Description: BSK_LPS_TNFa: BioMAP Diversity Plus: LPS Assay for Tumour Necrosis Factor alpha (TNFa) Biomarker Activity (AID 2283085).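 As to AC50: TNFa protein level quantified by ELISA in the co-culture.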 In outline: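 HUVEC/PBMC co-culture, LPS-stimulated; 24 h post-dose; TNFa by ELISA; gain or loss of signal fitted bidirectionally vs DMSO baseline.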

Read-out in test [5]: Vascular cell adhesion molecule 1 (VCAM1), VCAM1 (gene 7412)
Description: BSK_LPS_VCAM1: BioMAP Diversity Plus: LPS Assay for Vascular cell adhesion molecule 1 (VCAM1) Biomarker Activity (AID 2283086). In outline: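 ELISA read-out of VCAM-1 at 24 h post-dosing in an LPS-driven HUVEC/PBMC primary human co-culture; gain or loss of signal fitted bidirectionally against DMSO baseline. Cytotoxicity tracked in parallel cultures by SRB total-protein staining.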

Read-out in test [6]: CD38, CD38 (gene 952)
Description: BSK_SAg_CD38: BioMAP Diversity Plus: SAg Assay for CD38 Biomarker Activity (AID 2283087). In outline:
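Measures CD38 on a human endothelial/PBMC co-culture driven by SEB and TSST-1, 24 h after compound exposure, using ELISA with fluorescence detection; DMSO defines baseline for bidirectional curve fitting.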

Read-out in test [7]: CD40, CD40 (gene 958)
Description: BSK_SAg_CD40: BioMAP Diversity Plus: SAg Assay for CD40 Biomarker Activity (AID 2283088). In outline: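 HUVEC/PBMC co-culture, 24 h post-dose; CD40 by ELISA, fluorescence intensity; bidirectional fit vs DMSO negative control.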

Read-out in test [8]: CD69, CD69 (gene 969)
Kind of test: BSK_SAg_CD69: BioMAP Diversity Plus: SAg Assay for CD69 Biomarker Activity (AID 2283089).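 As to AC50: cell surface CD69 protein quantified by ELISA with fluorescence detection.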 In outline:
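Values derive from bidirectional fitting relative to DMSO vehicle. Cells: umbilical vein endothelium plus peripheral blood mononuclear cells, treated 24 h before fluorescent ELISA for CD69.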

Read-out in test [9]: Monocyte Chemoattractant Protein-1 (MCP1), CCL2 (gene 6347)
Kind of test: BSK_SAg_MCP1: BioMAP Diversity Plus: SAg Assay for Monocyte Chemoattractant Protein-1 (MCP1) Biomarker Activity (AID 2283090). Summed up: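 Values derive from bidirectional fitting of ELISA-measured MCP1 against DMSO controls. Readings were taken 24 h after dosing human vascular endothelial cells co-cultured with peripheral blood mononuclear cells under superantigen stimulation.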

Read-out in test [10]: E-selectin (Homo sapiens) (UniProt P16581)
Kind of test: BSK_SAg_Eselectin: BioMAP Diversity Plus: SAg Assay for Eselectin Biomarker Activity (AID 2283091). Summed up:
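E-selectin ELISA readout at 24 h post-dosing in human umbilical vein endothelial cell/PBMC co-culture; gain or loss of signal fitted relative to DMSO baseline.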

SMILES strings stand for the structures. Active and inactive are the calls of the source. The calls were made as follows: active = hit-call score of the fitted dose curve at least 0.9, where 1 is the maximum; inactive = score below 0.9.

Chain of E-selectin (Homo sapiens) (P16581 whole entry, looked up): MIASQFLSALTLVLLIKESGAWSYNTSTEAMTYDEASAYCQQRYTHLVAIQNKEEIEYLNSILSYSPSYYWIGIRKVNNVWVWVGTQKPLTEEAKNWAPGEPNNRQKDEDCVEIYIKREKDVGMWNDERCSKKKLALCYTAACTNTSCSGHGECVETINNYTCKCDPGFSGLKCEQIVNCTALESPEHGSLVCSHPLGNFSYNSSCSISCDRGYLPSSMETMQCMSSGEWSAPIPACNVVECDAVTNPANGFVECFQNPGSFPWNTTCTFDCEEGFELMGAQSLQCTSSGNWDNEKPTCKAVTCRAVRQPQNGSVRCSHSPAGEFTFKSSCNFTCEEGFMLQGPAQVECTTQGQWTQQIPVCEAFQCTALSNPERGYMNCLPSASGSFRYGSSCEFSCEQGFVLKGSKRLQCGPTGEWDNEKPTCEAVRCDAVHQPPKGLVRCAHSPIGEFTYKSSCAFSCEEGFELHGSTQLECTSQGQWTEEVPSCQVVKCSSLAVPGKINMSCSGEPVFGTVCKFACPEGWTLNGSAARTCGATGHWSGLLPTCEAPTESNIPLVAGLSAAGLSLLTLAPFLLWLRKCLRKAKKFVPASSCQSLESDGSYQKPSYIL
Chain of Tumor necrosis factor (Homo sapiens) (P01375 whole entry, looked up): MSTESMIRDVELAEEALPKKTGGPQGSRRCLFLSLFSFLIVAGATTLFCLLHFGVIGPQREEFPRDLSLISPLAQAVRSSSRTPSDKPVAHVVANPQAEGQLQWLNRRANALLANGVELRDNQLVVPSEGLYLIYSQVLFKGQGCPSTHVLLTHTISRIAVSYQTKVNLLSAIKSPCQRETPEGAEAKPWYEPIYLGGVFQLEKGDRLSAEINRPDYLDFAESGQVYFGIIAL

Consider `Cc1[nH]cnc1C[C@H]1CCc2c(C)c3ccccc3n2C1=O`, for which the result in test [1] and in test [3] was inactive. In addition, the AC50 (usually the midpoint of the concentration-response curve, whichever way the signal moves) in test [2] was 29.2 µM (active); in test [4] it was 25.7 µM (active); in [5], 32.9 µM (active); in [6], 31.2 µM (active); in test [7] it was 29.8 µM (active); in test [8], 27.4 µM (active). Moreover, the AC50 in [9] is 27.8 µM (active); in test [10] it was 30.8 µM (active).

As to `CC(C)(O)c1coc(S(=O)(=O)NC(=O)Nc2c3c(cc4c2CCC4)CCC3)c1`, the result in test [1], in test [2], in test [3], in [5], in test [6] and in [7] was inactive. The outcome in test [8], in test [9] and in [10] was inactive. Further, in test [4], the AC50 was 0.405 µM (active).

For the molecule `On1ccccc1=S`, the AC50 was 31.1 µM (active) in test [1]; 19.8 µM (active) in test [5]; 12.2 µM (active) in test [6]; 27.8 µM (active) in [7]; 12.2 µM (active) in test [8]; 13 µM (active) in test [9]. Besides, the half-maximal activity concentration (AC50) in test [10] is 8.16 µM (active). Further, the outcome in test [2], in test [3] and in test [4] was inactive.

As to `COCCOc1cc2cc(C(=O)NC3CCN(C(C)C)CC3)n(CC(=O)Nc3ccc(Cl)cn3)c2cn1`, the result in test [1], in test [2], in test [3], in test [4], in test [5] and in test [6] was inactive. The outcome in [7], in [8], in [9] and in [10] was inactive.

On to `CC(=O)OCCC(C)C`, for which the outcome in test [1], in test [2], in test [3], in test [4], in [5] and in test [6] was inactive. The result in test [7], in test [8], in test [9] and in [10] was inactive.

In the case of `O=C(NS(=O)(=O)/C=C/c1ccccc1)c1ccc(F)cc1Cl`, the outcome in [1], in test [2], in [3], in test [4], in [5] and in test [6] was inactive. The result in [8], in test [9] and in [10] was inactive. Moreover, in test [7], the AC50 was 9.37 µM (active).

On to `Clc1nc(Cl)c(Cl)c(Cl)c1Cl`, for which the AC50 in test [1] was 15.1 µM (active); in [2], 32.2 µM (active); in test [3] it was 33.1 µM (active); in test [4], 31.7 µM (active); in test [5], 32.3 µM (active); in [6], 34.4 µM (active). In addition, the AC50 is 30 µM (active) in test [7], 26.3 µM (active) in [8], 31.4 µM (active) in test [9] and 25.1 µM (active) in test [10].

As for `CC1=CC(=O)CC(C)(C)C1`, the result in test [1], in test [2], in test [3], in test [4], in test [5] and in test [6] was inactive. Further, the result in test [7], in test [8], in [9] and in [10] was inactive.

With `O=C1CCCCCN1`, the result in [1], in [2], in test [3], in test [4], in test [5] and in test [6] was inactive. The result in test [7], in test [8], in test [9] and in [10] was inactive.

With `CCOC(=O)c1ccc(C2CCC(NC[C@H](O)COc3ccc(O)c(NS(C)(=O)=O)c3)CC2)cc1` (stereo not given in full), the result in test [1], in [3], in [4], in test [7] and in test [10] was inactive. The AC50 in test [2] was 18.7 µM (active); in test [5], 28.1 µM (active); in test [6] it was 32.4 µM (active); in [8], 29.8 µM (active); in test [9] it was 11.6 µM (active).

Regarding `CC(C)=CCC/C(C)=C/CO`, the result in test [1], in [2], in test [3], in test [4], in [5] and in test [6] was inactive. Further, the outcome in test [7], in test [8], in test [9] and in [10] was inactive.

Consider `CCCC(=O)OCC`, for which the result in test [1], in [2], in test [3], in test [4], in [5] and in test [6] was inactive. Moreover, the outcome in test [7], in test [8], in test [9] and in test [10] was inactive.

`Fc1ccccc1[C@@H](F)COC1CCC(Nc2ncnc3[nH]ncc23)CC1` (stereo not given in full): the outcome in [1], in [3], in [4], in test [5] and in test [10] was inactive. The half-maximal activity concentration (AC50) in test [2] is 20 µM (active); in [6] it was 20 µM (active); in test [7] it was 16.3 µM (active); in test [8] it was 24.2 µM (active); in test [9], 31.6 µM (active).

On to `CC(=O)c1ccc2c(c1)[C@H](NC(=O)c1ccc(F)cc1)[C@@H](O)C(C)(C)O2`, for which the result in test [1], in test [2], in test [3], in test [4], in test [5] and in test [6] was inactive. In addition, the result in test [7], in [8], in test [9] and in [10] was inactive.

Take `CN(C)c1ccc(N=NS(=O)(=O)O)cc1`: the outcome in test [1], in [2], in test [4], in test [6], in test [7] and in test [8] was inactive. In addition, the result in test [9] and in [10] was inactive. Moreover, the AC50 was 5.8 µM (active) in [3] and 10.4 µM (active) in [5].

With `CC[C@H]1OC(=O)[C@H](C)[C@@H](O[C@H]2C[C@@](C)(OC)[C@@H](O)[C@H](C)O2)[C@H](C)[C@@H](O[C@@H]2O[C@H](C)C[C@H](N(C)C)[C@H]2O)[C@](C)(O)C[C@@H](C)C(=O)[C@H](C)[C@@H](O)[C@]1(C)O`, the result in test [1], in [2], in [3], in test [4], in test [5] and in test [6] was inactive. Moreover, the outcome in test [7], in [8], in [9] and in test [10] was inactive.

As for `CC1(C)C(=O)N(Br)C(=O)N1Br`, the result in [1], in test [2], in test [3], in test [4], in test [5] and in test [6] was inactive. The outcome in [7], in test [8], in test [9] and in test [10] was inactive.

`O=C(O)c1cccc(N(Cc2cccnc2)c2ccc(OC(F)F)c(OC(F)F)c2)c1`: the AC50 was 12.2 µM (active) in test [1]; 9.14 µM (active) in test [3]; 1.95 µM (active) in [4]; 15.9 µM (active) in test [5]; 3.61 µM (active) in [6]; 13.7 µM (active) in test [7]. Further, the results for the AC50 in [8], in [9] and in test [10] were 4.01 µM (active), 6.77 µM (active) and 1.81 µM (active), respectively. In [2], the result was inactive.

Regarding `O=c1n(CC2CO2)c(=O)n(CC2CO2)c(=O)n1CC1CO1` (stereo not given), the result in test [1], in [3] and in test [4] was inactive. In addition, the AC50 is 20 µM (active) in [2]; 21.8 µM (active) in [5]; 18.5 µM (active) in test [6]; 20 µM (active) in [7]; 20 µM (active) in test [8]; 20 µM (active) in test [9]. Further, the AC50 in test [10] was 10.7 µM (active).

As for `CCCCCCCCO`, the outcome in test [1], in test [2], in [3], in test [4], in [5] and in test [6] was inactive. The result in test [7], in test [8], in [9] and in test [10] was inactive.
